# Source: PubChem
# DT40 TDP1 CPT: growth inhibition of DT40 Tdp1-/-;hTDP1 cells with camptothecin (screen for TDP1 inhibitors) | chicken DT40 Tdp1-/-;hTDP1 cells + 20 nM CPT, ATP luminescence, 48 h | Potency, µM (highest dose often 46.2 µM), usual class: inhibitors | 12% of 420,000 active; further: nearly all actives have a fitted effect of over 55% in size
#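 Cell growth measured by CellTiter-Glo luminescence after a minimum 48 h, 37 C compound exposure with 20 nM CPT in Tdp1-knockout DT40 cells stably expressing hTDP1, seeded 400/well; qHTS titration format.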
# IL-1B inflam inh: blocks inflammasome-driven IL-1 beta release | activity change, % at 57.5 µM | THP-1 LPS/ATP IL-1B secretion, AlphaLISA, 16 h; hits give low values | 4.7% of 360,000 active | AID 743279; in the data active means activity change below about -50%; inconclusive means mostly about -30% to -49%
#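 Secreted IL-1B measured by AlphaLISA bead assay after 16 h compound exposure of THP-1 cells; compounds (final up to 57.5 uM) added 1 h before LPS (250 ng/mL) and ATP (1.25 mM) stimulation; lower signal means less secretion.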
# HT1080-NT tox: kills 2HG-producing HT-1080-NT fibrosarcoma cells; AID 686970; HT-1080-NT fibrosarcoma viability, CellTiter-Glo ATP luminescence, 48 h; Potency, µM (doses to about 46.1 µM), usual class: cytotoxic; 1.6% of 360,000 active;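 further: NT is the 2HG producing partner of a matched IDH1 knockdown line; nearly all actives have a fitted effect of over 55% in size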
#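 Viability by CellTiter-Glo luminescence after 48 h compound exposure at 37C of HT-1080-NT cells (750/well, RPMI, 5% FBS). % activity scaled between DMSO wells and medium-only wells, then curve-fitted and categorized by curve class.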
# DT40 TDP1 no CPT: qHTS for Inhibitors of human tyrosyl-DNA phosphodiesterase 1 (TDP1): qHTS in cells in absence of CPT | DT40 Tdp1-/- hTDP1 cells, no CPT, ATP luminescence, 48 h | Potency, µM (doses to about 46.2 µM), usual class: inhibitors | 15% of 420,000 active; further: nearly all actives have a fitted effect of over 55% in size
#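 Stably hTDP1-transfected Tdp1-null chicken DT40 cells were treated with library compounds minus camptothecin and grown for at least 48 hr at 37 °C, after which cellular ATP was quantified by luminescence.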
# 12-LOX inh: ALOX12 (human) lipoxygenase inhibition; 1.1% of 580,000 active; Potency, µM (top dose mostly 108 µM), hits mostly inhibitors; P18054; purified 12hLO, xylenol orange hydroperoxide absorbance
# Target sequence (P18054 whole entry, looked up): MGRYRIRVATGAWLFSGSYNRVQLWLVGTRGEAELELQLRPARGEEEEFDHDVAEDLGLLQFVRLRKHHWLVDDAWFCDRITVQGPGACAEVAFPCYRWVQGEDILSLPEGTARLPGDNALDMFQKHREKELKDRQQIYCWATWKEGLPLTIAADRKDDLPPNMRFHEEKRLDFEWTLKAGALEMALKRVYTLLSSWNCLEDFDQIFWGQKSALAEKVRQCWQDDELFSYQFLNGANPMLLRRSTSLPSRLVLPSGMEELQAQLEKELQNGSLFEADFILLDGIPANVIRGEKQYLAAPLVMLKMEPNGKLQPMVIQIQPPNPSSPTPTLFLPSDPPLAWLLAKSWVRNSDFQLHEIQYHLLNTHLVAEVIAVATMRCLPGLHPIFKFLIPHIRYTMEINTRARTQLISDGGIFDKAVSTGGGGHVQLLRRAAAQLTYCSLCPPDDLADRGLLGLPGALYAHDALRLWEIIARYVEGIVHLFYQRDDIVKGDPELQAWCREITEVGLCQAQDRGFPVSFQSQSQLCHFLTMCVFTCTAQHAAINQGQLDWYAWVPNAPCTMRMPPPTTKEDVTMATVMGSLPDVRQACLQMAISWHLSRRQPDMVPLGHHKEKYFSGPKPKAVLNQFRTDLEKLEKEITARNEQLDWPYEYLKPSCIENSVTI
#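 Purified human 12hLO (150 nM final) in 25 mM Hepes, 0.01% Triton X-100, pH 7.0 was preincubated 15 min at room temperature with compound. Then 40 uM arachidonic acid was added, 30 min. Hydroperoxide was read by Fe-XO absorbance ratio 573/405 nm.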
# HT1080 IDH1KD tx: toxicity to HT-1080 IDH1 knockdown cells (counter line) | AID 686971 | Potency, µM (series often up to 46.1 µM), hits mostly cytotoxic | 2% of 360,000 active | HT-1080 IDH1 knockdown viability, ATP luminescence, 48 h
#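 Luminescent ATP read-out (CellTiter-Glo, 10 min at room temperature) after 48 h compound exposure at 37 °C gave viability of IDH1-knockdown HT-1080 cells. Activity was normalised to DMSO and cell-free wells, then fitted as concentration-response curves.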
# Numbers stand for hits; - = inactive; ? = inconclusive; . = not tested or not shown; [ ] = another dose, or the depositor's remark. The sample as a whole holds a higher share of hits than the screen did. Unless noted, the call rests on the fitted dose curve; in most records, active means well fitted curve in the direction sought with a large enough effect; inconclusive means small, poorly fitted or top-dose-only effect, or another doubt; inactive means no such curve, though single readings can be large; an effect the other way counts as inactive or inconclusive.
SMILES,DT40 TDP1 CPT,IL-1B inflam inh,HT1080-NT tox,DT40 TDP1 no CPT,12-LOX inh,HT1080 IDH1KD tx
CCn1cc([N+](=O)[O-])c(C(=O)Nc2nc(-c3ccc(C)c(C)c3)c(C)s2)n1,?,-,?,-,-,10µM
COc1ccc([C@H]2CC(=O)C=C(c3cccc(Cl)c3)C2)cc1OC,14.6µM,-66.0,-,?,-,-
Cc1noc(C)c1-c1ccc(C(=O)NCCc2ccccc2)c2occc12,?,-,-,?,-,-
Fc1ccc(-c2nnc3ccc(NCC4CC4)nn23)nc1,.,.,.,.,-,.
Cc1cc(NC(=S)N(CCN2CCCCC2)Cc2ccco2)ccc1Cl,?,-97,-,?,-,-
COc1cc(/C=N/NC(=O)c2ccccn2)ccc1OC(=O)c1ccc(Br)cc1,18µM,-,-,?,-,-
COc1ccc(-c2nc(-c3c(C)noc3C)cc3cc(CN(C)C)oc23)cn1,.,.,.,.,-,.
O=c1nc2sc3ccccc3n2c(=O)n1-c1cccc(Cl)c1,?,-,-,?,.,-
CCOC(=O)C1=C(O)/C(=C/c2ccc(OCC(=O)O)c(OCC)c2)SC1=Nc1ccc(OC)cc1,-,-,-,-,-,-
C#CCN1CC(N(C)CCOC(=O)c2cc3ccccc3[nH]2)CS1(=O)=O (stereo not given),.,.,.,.,-,.
Cc1ncc(-c2ccc(F)cc2)c(C2CCCN(Cc3cccc(O)c3)C2)n1 (stereo not given),?,.,.,21µM,-,.
COc1cc(-c2cc(NC(C)=O)c3ncc(-c4cc(OC)c(OC)c(OC)c4)n3c2)cc(OC)c1OC,8.2µM,-,23µM,7.3µM,-,13µM
CC(C)(C)c1ccc(OCCC(=O)Nc2ccc(N3CCOCC3)cc2N2CCOCC2)cc1,16.4µM,-51.1,?,16.4µM,-,?
CC(C)Oc1ccccc1OC1(C)CCN(Cc2ccc(OC(F)(F)F)cc2)C1 (stereo not given),?,-,-,?,-,-
COc1ccccc1-c1c(C)nn2c(N3CCCCCC3)cc(C)nc12,16.4µM,-77.2,?,18.4µM,-,?
CN1CCCCC(NC(=O)c2ccc(C#N)cc2)C1=O (stereo not given),.,.,.,.,-,.
C=CCOC(=O)C1=C(C)NC(SCC)=C(C#N)C1c1ccc(Cl)cc1 (stereo not given),0.73µM,-,9.2µM,0.52µM,-,8.2µM
COc1cc2c(cc1OC)C(=O)N1[C@H]3c4ccccc4OC[C@@H]3[C@H](c3ccccc3)[C@]1(C)C(=O)N2,?,?,-,15µM,-,-
COc1ccc(C(=O)Nc2ccc(N3CCOCC3)cc2)cc1S(=O)(=O)NC1CC1,.,.,.,.,-,.
CSc1ccc(-c2nc3cnccn3c2Nc2ccc3c(c2)OCO3)cc1,?,-,?,?,.,?
O=C(CCl)NN1C(=O)NC(c2ccccc2)(c2ccccc2)C1=O,?,-116.9,?,20.6µM,-,16.4µM
CC(=O)Oc1ccccc1C1=NN(C(=O)/C=C/c2ccccc2)C(c2ccccc2)C1 (stereo not given),?,-,-,18.4µM,-,-
C=CCNC(=S)N(C1CCCCC1)C1CCCCC1,?,-,-,23µM,-,-
CN(C)c1ccc(/C=C/c2ccnc3ccc4ccccc4c23)cc1,0.14µM,.,.,0.13µM,.,.
Cc1nc(N2CCCCC2)c2c(C)c(C(=O)Nc3ccc4c(c3)OCCO4)sc2n1,?,.,-,4.1µM,-,-
SMILES,DT40 TDP1 CPT,IL-1B inflam inh,HT1080-NT tox,DT40 TDP1 no CPT,12-LOX inh,HT1080 IDH1KD tx
COC(=O)CSc1nc2nc(-c3cccs3)cc(C(F)(F)F)c2c(=O)[nH]1,-,-,-,-,-,-
COc1ccc([N+](=O)[O-])c(S(=O)(=O)c2ccccc2)n1,0.58µM,-96,21µM,1.6µM,-,13µM
COCCNc1ncnc2c1ncn2[C@H]1CN(Cc2ccc3c(c2)OCO3)C[C@@H](CO)O1,-,-,-,-,-,-
COc1ccc(NS(=O)(=O)c2cc(NC(=O)C3=NN(c4ccccc4)C(=O)CC3)ccc2OC)cc1,?,-,-,0.184µM,-,-
O=C(O)CCCc1nc(-c2ccccc2)no1,-,-,-,-,-,-
CCCCOc1ccc(CN2CCCCC2)cc1,-,-,-,-,-,-
CCn1c(-n2nc(C)c(C)c2C)nc2c1c(=O)n(CCN1CCCCC1)c(=O)n2C,.,.,.,.,-,.
Cn1c(=O)cc(SCC(=O)N2CCN(C3CCCCC3)CC2)c2ccccc21,?,-60.3,-,?,-,-
COc1ccc(NC(=O)C2=C(C)Nc3c(C(=O)Nc4ccc(C)cc4)cnn3C2c2cc(OC)ccc2OC)cc1 (stereo not given),-,.,.,?,-,.
CCCCOCCOc1nc(-c2ccc(C(=O)O)c(F)c2)sc1C,.,.,.,.,-,.
CCCCNC(=O)CNC(=S)N(Cc1ccc(C)cc1)Cc1ccco1,?,?,-,?,-,-
O=Cc1ccc(I)cc1,1.6µM,.,.,4µM,.,.
C=CCNC(N)=S,-,-,-,-,-,-
O=C(CN(Cc1ccccc1Cl)C(=O)c1csnn1)NC1CCCC1,-,-,-,-,-,-
COC(=O)c1ccc(C2Nc3cccc4cccc(c34)N2)cc1,8.2µM,-,-,9.2µM,?,-
CCCOc1ccc(C(=O)CCNC(Cc2c[nH]c3ccccc23)C(=O)O)cc1 (stereo not given),4.6µM,-,-,7.3µM,.,-
O=C(NCc1ccccc1)C(c1cccc2ccccc12)n1c(=O)c(-c2cc3ccccc3[nH]2)nc2ccccc21 (stereo not given),14.6µM,-,-,?,-,-
Cc1cccc(S(=O)(=O)C(C#N)c2nc3ccccc3nc2N2CC(C)OC(C)C2)c1 (stereo not given),26µM,-,-,26µM,?,-[9.24 µM]
COc1ccc(CCNc2oc(-c3cccc4ccccc34)nc2P(=O)(OC)OC)cc1OC,?,-,-,14.6µM,-,-
COc1ccc(CC(=O)Nc2cccc(-c3ccc4nnc(C)n4n3)c2)cc1OC,-,?,-,9.2µM,-,-
CC(C)C(=O)N1CCN(c2nc3c(s2)CC(C(=O)Nc2ccc(Cl)cc2)CC3)CC1 (stereo not given),.,.,.,.,32µM,.
O=C(O)c1c2c(nc3ccccc13)CCCC2,-,.,.,-,.,.
COc1ccccc1NC(=O)CN1C(=O)C2(SCC(=O)N2c2cc(C)cc(C)c2)c2ccccc21 (stereo not given),.,.,.,.,-,.
CN(C)C(=O)c1cccnc1OC1CCN(S(=O)(=O)c2cc(F)cc(F)c2)C1 (stereo not given),.,.,.,.,-,.
Cc1cc2c(n1-c1ccc(C(=O)NCc3ccccc3Cl)cc1)CCCC2,23µM,.,.,18µM,-,.
C[C@@H]1CCCCO[C@H](CN(C)C(=O)Nc2cccc3ccccc23)[C@@H](C)CN([C@H](C)CO)C(=O)c2cc(NC(=O)c3ccccc3)ccc2O1,4.6µM,-,-,3.7µM,-,-
O=Cc1ccc(Cl)cc1,-,.,.,-,.,.
